Hits are enriched below; roughly 10% of the tested compounds scored in any of these assays.
KB-V1 cytotox – kills drug-selected multidrug resistant KB-V1 cells. 3.4% of 400,000 active. KB-V1 MDR cells viability, CellTiter-Glo, 72 h. AID 1347076. Potency, µM (highest dose often 46.1 µM), usual class: cytotoxic; also: % is scaled to controls: 0 for no effect and ±100 for the full control effect; nearly all actives have a fitted effect of over 60% in size
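Cells of the MDR subline KB-V1 are plated, dosed with compound at multiple concentrations, and incubated 72 h at 37 degrees C; CellTiter-Glo is then added and luminescence read after 10 min.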
MCF10A rerep – DNA re-replication induction in MCF 10a cells | Potency, µM (doses to about 46.1 µM), for inactives: at the highest dose activity, positive = re-replication, usual class: activators | MCF 10A DNA re-replication, Hoechst nuclear intensity, 48 h | 2.9% of 350,000 active; also: % of control where 0% means no effect; nearly all actives have a fitted effect of over 50% in size
KB-3-1 tox – KB-3-1 parental cell cytotoxicity. 1.4% of 400,000 active. AID 1347075. KB-3-1 viability, CellTiter-Glo ATP luminescence, 72 h. Potency, µM (doses to about 46.1 µM), hits mostly cytotoxic; also: % is scaled to controls: 0 for no effect and ±100 for the full control effect; nearly all actives have a fitted effect of over 60% in size
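72 h, 37 °C compound treatment of KB-3-1 parental cells; CellTiter-Glo added, 10 min, luminescence read. Data corrected against DMSO-only plates and normalized before curve fitting.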
RORgamma inh – ROR gamma (mouse) transcription inhibition. Drosophila S2 Gal4-RORgamma UAS-luciferase reporter, 20 h. Potency, µM (series often up to 53.6 µM), inactives show top-dose activity change, negative = inhibition, usual class: inhibitors. 5.4% of 310,000 active. AID 2551; also: % is scaled to controls: 0 for no effect and ±100 for the full control effect; nearly all actives have a fitted effect of over 60% in size
Target sequence (P51450 whole entry, looked up, the tested form may be a part): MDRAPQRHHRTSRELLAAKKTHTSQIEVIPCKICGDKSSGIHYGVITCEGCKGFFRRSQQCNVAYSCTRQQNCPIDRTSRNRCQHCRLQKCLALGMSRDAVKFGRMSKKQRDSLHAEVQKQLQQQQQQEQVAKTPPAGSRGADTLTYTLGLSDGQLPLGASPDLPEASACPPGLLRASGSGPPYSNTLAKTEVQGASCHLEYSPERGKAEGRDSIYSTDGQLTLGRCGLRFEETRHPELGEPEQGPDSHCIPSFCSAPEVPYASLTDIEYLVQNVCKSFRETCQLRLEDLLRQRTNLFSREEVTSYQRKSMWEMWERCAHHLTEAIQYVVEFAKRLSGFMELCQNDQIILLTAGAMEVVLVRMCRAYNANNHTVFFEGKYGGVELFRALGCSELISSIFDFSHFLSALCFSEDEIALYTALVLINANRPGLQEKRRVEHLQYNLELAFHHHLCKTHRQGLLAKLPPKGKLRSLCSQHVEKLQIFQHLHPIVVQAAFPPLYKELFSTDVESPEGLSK
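ROR gamma transcriptional activity was tracked as Gal4-UAS luciferase output in stably transfected Drosophila Schneider cells, with compound added 1 hr before 700 uM copper sulfate induction and a 20 hr ambient-temperature incubation.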
Gal4-VP16 FLuc – counter-screen for ROR gamma inhibitors: Gal4-VP16 reporter; Drosophila S2 Gal4-VP16 UAS-luciferase, luminescence, 20 h; Potency, µM (highest dose often 53.6 µM), inactives show at the top dose activity, negative = inhibition, hits mostly inhibitors; 3.5% of 310,000 active; AID 2546;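 also: Gal4-VP16 expression switched on by copper sulfate through the metallothionein promoter; % is scaled to controls: 0 for no effect and ±100 for the full control effect; nearly all actives have a fitted effect of over 50% in size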
SW480 rereplic – inducers of DNA re-replication in SW480 colon cancer cells; Potency, µM (series often up to 46.1 µM), inactives show top-dose re-replication activation, actives largely listed as activators; 1.8% of 340,000 active; SW480 DNA re-replication, Hoechst DNA content imaging, 48 h; also: % of control where 0% means no effect; nearly all actives have a fitted effect of over 55% in size
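Hoechst fluorescence of nuclei (405 nm excitation, 500-530 nm emission) measured by plate-scanning imager after 48 hr compound exposure at 37 C; re-replication scored as increased number of nuclei with elevated intensity.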
The depositor's hits bear a star; [ ] = dose if it differs, or a comment. Calls follow the shape of the dose curve; as a rule, active = well fitted curve in the direction sought with a large enough effect; inconclusive = small, poorly fitted or top-dose-only effect, or another doubt; inactive = no such curve, though single readings can be large; an effect the other way counts as inactive or inconclusive. Potency is read from the fitted curve at half-maximal effect.

N#Cc1ccc(CN2CCC3(CC2)CCN(C(=O)Oc2ccccc2)CC3)cc1 was read as RORgamma inh -4.2% and Gal4-VP16 FLuc -0.8%.
CCCCc1ccc(C(=O)O)nc1 was read as KB-V1 cytotox inactive, MCF10A rerep inconclusive, KB-3-1 tox inactive, RORgamma inh 7.08µM*, Gal4-VP16 FLuc 8.91µM* and SW480 rereplic inconclusive.
CN1C(=O)/C(=C/C=C/c2ccco2)C(=O)NC1=S was read as KB-V1 cytotox inactive, MCF10A rerep 8.8%, KB-3-1 tox inactive, RORgamma inh -11.2%, Gal4-VP16 FLuc -1.7% and SW480 rereplic inconclusive.
For ClCCN(CCCl)c1ccc(C=Nc2ccncc2)cc1 the results were KB-V1 cytotox inactive and KB-3-1 tox inactive.
Cc1cccc(-n2c(C)n[nH]c2=S)c1C was read as KB-V1 cytotox inactive, MCF10A rerep -4.5%, KB-3-1 tox inactive, RORgamma inh 15.8µM*, Gal4-VP16 FLuc inconclusive and SW480 rereplic 2.5%.
CCCCNC(=O)c1c(N)n(CCCOC)c2nc3ccccc3nc12 was read as KB-V1 cytotox 18.4µM*, MCF10A rerep 10.3µM*, KB-3-1 tox inactive, RORgamma inh -27.4%, Gal4-VP16 FLuc -11.0% and SW480 rereplic 2.06µM*.
Cc1cc(C(=O)CN2C(=O)c3ccccc3C2=O)c(C)n1C1CC1 was read as KB-V1 cytotox inactive, MCF10A rerep 0.3%, KB-3-1 tox inactive, RORgamma inh 26.6%, Gal4-VP16 FLuc 15.8µM* and SW480 rereplic 4.2%.
[Cl-].[Cl-].[Hg+2] was read as MCF10A rerep inconclusive, RORgamma inh inconclusive, Gal4-VP16 FLuc 17.8µM* and SW480 rereplic inconclusive.
Screening C=CCn1c(O)c(C(CC)=NCCCO)c(=O)[nH]c1=O returned KB-V1 cytotox inactive, MCF10A rerep 15.9%, KB-3-1 tox inactive, RORgamma inh 14.9%, Gal4-VP16 FLuc 0.4% and SW480 rereplic -8.6%.
`Nc1ccc([N+](=O)[O-])cc1N` gave RORgamma inh 7.3% and Gal4-VP16 FLuc -4.6%.
Cc1ccc(N2C(=O)NC(=O)/C(=C\C=C\c3ccco3)C2=O)cc1 was read as KB-V1 cytotox inactive, MCF10A rerep 7.31µM*, KB-3-1 tox inconclusive, RORgamma inh inconclusive, Gal4-VP16 FLuc 5.62µM* and SW480 rereplic inconclusive.
CC(C)[C@@]1(NC(=O)[C@@H]2C[C@H]3c4cccc5[nH]cc(c45)C[C@@H]3N(C)C2)O[C@@]2(O)[C@H]3CCCN3C(=O)[C@H](Cc3ccccc3)N2C1=O was read as RORgamma inh 21.9% and Gal4-VP16 FLuc 2.1%.
Screening O=C1NC(=O)N(Cc2ccccc2)C(=O)/C1=C\C=C\c1ccco1 returned KB-V1 cytotox inconclusive, MCF10A rerep 11.6µM*, KB-3-1 tox inactive, RORgamma inh inconclusive, Gal4-VP16 FLuc -4.2%[10 µM] and SW480 rereplic -17.9%.
`O=C(c1c[nH]c(C(=O)C(Cl)(Cl)Cl)c1)c1ccccc1Cl` gave KB-V1 cytotox inactive, MCF10A rerep 0.1%, KB-3-1 tox inactive, RORgamma inh -29.4%, Gal4-VP16 FLuc inconclusive and SW480 rereplic 0.1%.
C#CC1(O)CCC2C3CCC4=CC(=O)CCC4(C)C3CCC21C (stereo not drawn) was read as MCF10A rerep 4.9%, RORgamma inh 1.9%, Gal4-VP16 FLuc 13.5% and SW480 rereplic -2.4%.
Screening CC[C@H](C)[C@@H]1NC(=O)CNC(=O)c2csc(n2)[C@H](C(C)(C)O)OC(=O)C(C)(C)[C@H](CCCC(C)(Cl)Cl)OC(=O)c2csc1n2 returned KB-V1 cytotox 13µM* and KB-3-1 tox 0.461µM*.
`CCNCCNc1ccc([N+](=O)[O-])c2cccnc12` gave KB-V1 cytotox inactive, MCF10A rerep 0.6%, KB-3-1 tox inactive, RORgamma inh 2.82µM*, Gal4-VP16 FLuc 20µM* and SW480 rereplic -8.4%.

Screens (PubChem BioAssay)
